Most compounds without a hit are left out; they make up all but 9.3% or so of the library.
Rab9 promoter act = qHTS Assay for Rab9 Promoter Activators | Potency, µM (doses to about 9.22 µM), actives largely listed as activators | AID 485297, 2010 | Huh7 Rab9 promoter-luciferase reporter, luminescence, 24 h | 2.8% of 320,000 active; note: nearly all actives have a fitted effect of over 60% in size
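Huh7 cells stably carrying Rab9 promoter–luciferase reporter, plated 1500 cells/well, compound added after 2 h and incubated 24 h at 37 °C; luciferase luminescence then read after 10 min with detection reagent.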
ELG1 genotox = qHTS screen for small molecules that induce genotoxicity in human embryonic kidney (HEK293T) cells expressing luciferase-tagged ELG1; HEK293T ELG1-luciferase reporter, luminescence, 16 h; Potency, µM (series often up to 46 µM), actives largely listed as activators; 1.3% of 330,000 active; AID 504466, 2011; note: nearly all actives have a fitted effect of over 60% in size
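ELG1-luciferase HEK293T cells, 2,000/well; compound pinned in; 16 hr, 37 °C, 5% CO2; ONE-Glo, 30 min RT; luminescence on CCD imager.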
NPC1 prom act = qHTS Assay for NPC1 Promoter Activators. Huh7 NPC1 promoter luciferase reporter, 24 h. Potency, µM (series often up to 9.22 µM), most hits filed as activators. 2.4% of 320,000 active; note: nearly all actives have a fitted effect of over 60% in size
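Readout is luciferase luminescence, reflecting NPC1 promoter activation in stably transfected Huh7 cells after 24 h compound exposure at 37 °C in reduced-serum medium with 10% FBS.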
FLuc counter = qHTS profiling assay for firefly luciferase inhibitor/activator using purifed enzyme and Km concentrations of substrates (counterscreen for miR-21 project) | 6.9% of 360,000 active | purified FLuc, Km substrates, luminescence inhibition | Potency, µM (doses to about 57.5 µM), hits mostly inhibitors; note: nearly all actives have a fitted effect of over 55% in size
Target sequence (P08659 whole entry, looked up): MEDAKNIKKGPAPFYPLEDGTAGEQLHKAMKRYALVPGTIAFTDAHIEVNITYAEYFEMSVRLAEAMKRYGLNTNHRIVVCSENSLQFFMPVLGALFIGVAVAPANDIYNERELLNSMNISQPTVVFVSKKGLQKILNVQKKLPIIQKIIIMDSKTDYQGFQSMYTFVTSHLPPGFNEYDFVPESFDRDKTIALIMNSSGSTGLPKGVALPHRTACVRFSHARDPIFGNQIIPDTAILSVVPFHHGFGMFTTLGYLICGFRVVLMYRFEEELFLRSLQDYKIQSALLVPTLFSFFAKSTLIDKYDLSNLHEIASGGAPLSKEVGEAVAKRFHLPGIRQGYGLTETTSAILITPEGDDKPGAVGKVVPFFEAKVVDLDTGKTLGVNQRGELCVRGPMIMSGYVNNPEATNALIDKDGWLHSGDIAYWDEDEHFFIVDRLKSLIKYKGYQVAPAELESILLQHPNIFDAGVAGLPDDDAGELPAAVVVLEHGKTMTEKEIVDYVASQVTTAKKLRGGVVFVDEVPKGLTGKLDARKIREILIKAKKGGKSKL
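Biochemical qHTS of compounds, final roughly 60 µM downward over six points, against 10 nM purified firefly luciferase using Km concentrations of substrates (10 uM D-luciferin, 10 uM ATP) in Tris acetate pH 7.5 buffer; luminescence output.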
ELG1 repair inh = qHTS screen for small molecules that inhibit ELG1-dependent DNA repair in human embryonic kidney (HEK293T) cells expressing luciferase-tagged ELG1 | Potency, µM (doses to about 46.1 µM), most hits filed as inhibitors | 2.3% of 330,000 active | HEK293T ELG1-luciferase reporter, luminescence, 16 h; DNA damage induced by 5-fluorouridine; note: nearly all actives have a fitted effect of over 55% in size
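In this reporter screen, reduction of luminescence relative to DMSO vehicle indicated activity. Compounds and 5-fluorouridine were added together to 2,000 cells per well, incubated for 16 hr at 37 °C, then developed with ONE-Glo.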
SMN2 splice up = qHTS Assay for Enhancers of SMN2 Splice Variant Expression; 2.8% of 210,000 active; HEK293 SMN2-luciferase splicing reporter, luminescence, 30-36 h; Potency, µM (top dose mostly 46.1 µM), most hits filed as activators; note: nearly all actives have a fitted effect of over 55% in size
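qHTS luciferase splicing reporter: luminescence rises when SMN2 exon 7 is included in transfected HEK293 cells. Compound exposure lasted 30-36 h at 37C, with 4.5 mM final sodium butyrate as control, followed by a ONE-Glo read.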
Of the large screens only hits and unclear results are named; the others gave an inactive call. Calls come from the whole dose curve; as a rule, active = well fitted curve in the direction sought with a large enough effect; inconclusive = small, poorly fitted or top-dose-only effect, or another doubt; inactive = no such curve, though single readings can be large; an effect the other way counts as inactive or inconclusive.

Cc1ccccc1OCC(=O)N/N=C/c1cn(C)c2ccccc12	FLuc counter 15µM (no result: SMN2 splice up)
O=C(O)c1ccccc1-c1ccc(/C=C2\SC(=O)N(c3ccccc3)C2=O)o1	Rab9 promoter act 2µM, ELG1 genotox inconclusive, NPC1 prom act 2.5µM, FLuc counter 13µM, ELG1 repair inh inconclusive (no result: SMN2 splice up)
OCc1ncc(-c2ccccc2)s1	ELG1 repair inh inconclusive (no result: SMN2 splice up)
COc1ccc(-c2cc(-c3ccccc3)n[nH]2)c(O)c1	Rab9 promoter act 2.2µM, ELG1 genotox 8.2µM, NPC1 prom act inconclusive, FLuc counter 6µM, ELG1 repair inh inconclusive, SMN2 splice up 13µM
O=C(O)C1CCN(C(=O)CSc2nc3ccccc3s2)CC1	FLuc counter inconclusive
COc1ccc(CCNC(=O)C(=O)NCC2OCCN2S(=O)(=O)c2ccc3c(c2)OCCO3)cc1OC (stereo unspecified)	ELG1 repair inh 12µM (no result: SMN2 splice up)
COC(=O)c1ccc(NC(=O)NC2CCCCC2)cc1	NPC1 prom act inconclusive, FLuc counter inconclusive, ELG1 repair inh inconclusive, SMN2 splice up 13µM
C=C1C=C(C(F)F)n2ncc(C(=O)Nc3ccccc3OCC)c2N1	none (no result: Rab9 promoter act, ELG1 genotox, NPC1 prom act, ELG1 repair inh, SMN2 splice up)
Fc1ccc(-c2cn3cc(Cc4ccc(Cl)cc4)sc3n2)cc1	FLuc counter 3µM, SMN2 splice up 3.2µM (no result: Rab9 promoter act, ELG1 genotox, NPC1 prom act, ELG1 repair inh)
Cc1cc2nccc(-c3ccncc3)n2n1	ELG1 repair inh 13µM
S=C(NCCCc1ccccc1)NC1CCCCC1	ELG1 repair inh inconclusive (no result: SMN2 splice up)
Cc1cc2c(N)cccc2nn1	none
COC(=O)c1ccc(N2NC(=O)/C(=C/c3cc(OC)c(O)c(OC)c3)C2=O)cc1	FLuc counter 8.5µM (no result: SMN2 splice up)
COC(=O)[C@@H]1C[C@]2(OC(=O)c3ccccc3)C=CC(=O)C[C@@H]2N1C(=O)OCc1ccccc1	ELG1 repair inh 15µM
CC1=C(C(=O)OC2CCCCCC2)C(c2cccc(Cl)c2)CC(=O)N1 (stereo unspecified)	none (no result: Rab9 promoter act, ELG1 genotox, NPC1 prom act, ELG1 repair inh)
COc1ccc(-n2nc(C(=O)NCC(=O)N3CCC(C)CC3)c3ccccc3c2=O)cc1Cl	FLuc counter 1.9µM, ELG1 repair inh inconclusive (no result: SMN2 splice up)
CCOC(=O)c1c(C)[nH]c(N=Nc2ccccc2Cl)c1C	Rab9 promoter act inconclusive, ELG1 genotox inconclusive, NPC1 prom act inconclusive, FLuc counter 12µM, ELG1 repair inh inconclusive (no result: SMN2 splice up)
CCOC(=O)c1c(C)nc2sc3c(c2c1-c1ccc(OC)cc1)NC(c1ccccc1)NC3=O (stereo unspecified)	ELG1 repair inh 16µM
O=C(OCCCOC(=O)c1cc[n+]([O-])cc1)c1cc[n+]([O-])cc1	none (no result: SMN2 splice up)
C/C(=N\Nc1nc(-c2ccc(C)cc2)nc2ccccc12)c1ccc([N+](=O)[O-])cc1	none
CN1CCN(C(CC(=O)Nc2cccc(O)c2)C(=O)O)CC1 (stereo unspecified)	none (no result: SMN2 splice up)
Cc1oc(-c2ccccc2)cc1C(=O)Nc1ccc(N(C)C)cc1	FLuc counter 13.5µM
COc1cccc(-n2c(=O)c3sc4ccccc4c3n(Cc3c(F)cccc3Cl)c2=O)c1	none (no result: Rab9 promoter act, ELG1 genotox, NPC1 prom act, ELG1 repair inh)
Cc1[nH]n(-c2ccccc2)c(=O)c1S(=O)(=O)c1ccccc1	none
Cc1cc(C)nc(NC(=O)c2ccc([N+](=O)[O-])o2)n1	none
Cc1ccc(-c2ccc(CCC(=O)O)o2)cc1	FLuc counter 11µM, ELG1 repair inh inconclusive, SMN2 splice up inconclusive
O=C(O)c1ccc(OCc2ccccc2)c(Cl)c1	none (no result: Rab9 promoter act, ELG1 genotox, NPC1 prom act, FLuc counter, ELG1 repair inh)
CCN(CC)C(=O)CSc1nc2ccc(NC(=O)CSc3nnc(COc4ccccc4C)n3C)cc2s1	FLuc counter inconclusive, ELG1 repair inh 8.2µM
COc1ccc(CNC(=O)CCCN2C(=O)NC3(CCCC3)C2=O)cc1	none (no result: SMN2 splice up)
Cc1cc(C)n2nc(C(=O)OCC(=O)N(Cc3ccccc3)C(C)C)nc2n1	none (no result: SMN2 splice up)
COc1cc(C=O)ccc1OCc1ccc(Cl)nc1	ELG1 genotox inconclusive, FLuc counter 4.8µM, ELG1 repair inh inconclusive (no result: SMN2 splice up)
CCc1ccccc1NC(=O)CN(C)C(=O)CSc1nnc(Nc2cccc(C)c2)s1	FLuc counter 12µM, ELG1 repair inh inconclusive
CCC1=C2CC[C@H]3C(=O)N(c4ccccc4)C(=O)[C@H]3[C@H]2[C@@]2(Cc3ccccc3)C(=NCCOC)OC(=O)N2C1=O	none (no result: Rab9 promoter act, ELG1 genotox, NPC1 prom act, FLuc counter, ELG1 repair inh)
CS(=O)(=O)Nc1cccc(-c2nc(N3CCOCC3)c3ccccc3n2)c1	none (no result: Rab9 promoter act, ELG1 genotox, NPC1 prom act, FLuc counter, ELG1 repair inh)
Cc1c(C)c(C)c(S(=O)(=O)NCCC(=O)N2CCN(Cc3ccc(C#N)cc3)CC2)c(C)c1C	none (no result: SMN2 splice up)
CN(C(=O)CSc1ncnc2sccc12)C1CCCCC1	Rab9 promoter act 2.8µM, ELG1 genotox inconclusive, NPC1 prom act inconclusive, FLuc counter 13µM, ELG1 repair inh inconclusive (no result: SMN2 splice up)
Cc1ccc2nc(-c3ccc(NC(=O)COC(=O)c4ccc([N+](=O)[O-])o4)cc3)sc2c1	Rab9 promoter act 0.447µM, ELG1 genotox 1.3µM, NPC1 prom act 0.398µM, FLuc counter 1.35µM, ELG1 repair inh inconclusive, SMN2 splice up 0.708µM
CC(C)OC(=O)c1cc2ccccc2oc1=O	none
CCCn1c(SCc2ccon2)nc2ccccc2c1=O	none
CC(=O)Nc1cccc(NC(=O)c2cccc(OCc3ccccc3)c2)c1	FLuc counter 27µM, ELG1 repair inh inconclusive (no result: SMN2 splice up)
O=C(N/N=C\c1c(O)ccc2ccccc12)c1ccc(O)cc1	FLuc counter 12µM (no result: SMN2 splice up)
CC(C)C(=O)NCC(c1ccc2c(c1)OCO2)N1CCN(c2ccccc2)CC1 (stereo unspecified)	none (no result: Rab9 promoter act, ELG1 genotox, NPC1 prom act, ELG1 repair inh, SMN2 splice up)
Cc1ccc(N(C)C(=O)Cn2nc(Cc3ccncc3)c3ccccc3c2=O)cc1C	none (no result: Rab9 promoter act, ELG1 genotox, NPC1 prom act, ELG1 repair inh)
CCc1c(C)c(C#N)c2nc3ccccc3n2c1Nc1cccc(C(F)(F)F)c1	none (no result: Rab9 promoter act, ELG1 genotox, NPC1 prom act, ELG1 repair inh)

Screening data (PubChem)
